# Laboratory results as given in PubChem BioAssay.
# “And” between values parts separate entries of the source, which are not always exact repeats. Equal entries are not always repeated. The source made the active and inactive calls.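 How the source made its calls, unless noted: active means inhibition at or above 50% relative to wild type and mutant plate controls; inactive means inhibition below 50%.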
# Legend:
# [1] = inhibitors of TNFa-induced NFkB p65 translocation, primary screen, imaging, HUVEC, MLSMR starter and 10KST1 sets (AID 438;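 active means inhibition above 20% together with a positive visual image hit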;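 further: compound added about 3h40 before a 20 min TNFalpha stimulation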;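 on inhibition: signal is the nuclear over cytoplasmic p65 intensity ratio per well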); details: HUVEC TNFa-induced p65 nuclear translocation; cell count: measured here: nuclei count (cytotoxicity indicator), at 2.08 µM; inhibition: at 2 µM, stronger effect = higher value, 0% TNFa-plus-vehicle, 100% no-TNFa wells
# [2] = reduction of polyQ htt aggregates in cells – imaging, exon1htt(103Q)mCFP cells, high-content imaging, primary screen (AID 483;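 active means visual image review flags a hit and inhibition of aggregation exceeds 20%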;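 further: compound exposure lasted 3 days before fixation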;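 on nuclei count: percent of the per-plate median nuclei count of sample wells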); details: exon1htt(103Q)mCFP cell line, aggregate imaging, at 2 µM; inhibition of aggregation: stronger effect = higher value; nuclei count: measured here: cell count, toxicity
# [3] = endothelial E-selectin expression blockers – imaging, HUVEC, immunofluorescence, MLSMR starter and 10KST1 sets, primary screen (AID 487;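 active means visually confirmed hit in the image check and inhibition above 20%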;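 on inhibition: signal is fraction of cell area covered by stained E-selectin grains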;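 on nuclei count: 100% = median nuclei count of all wells on the same plate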); details: HUVEC TNFalpha-induced E-selectin immunofluorescence imaging, at 2 µM; inhibition: stronger effect = higher value; nuclei count: measured here: cell number, toxicity
# [4] = Primary imaging screen for DUSP6 inhibitors that restore phospho-Erk in transfected HeLa cells, chemical complementation (AID 609;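 active means compounds giving at least 50% inhibition in the cell-based MKP-3 phosphatase rescue imaging test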;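 on inhibition: phospho-Erk level distribution per well compared with pooled transfected vehicle control wells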); details: HeLa MKP-3 transfected, phospho-Erk imaging KS statistic, at 10 µM, cells stimulated with TPA for 15 min
# [5] = target: Dual specificity protein phosphatase 6 (Homo sapiens) (UniProt Q16828); experiment: as above; details: HeLa MKP-3 transfected, phospho-Erk imaging KS statistic; at 10 µM; stronger effect = higher value; cells stimulated with TPA for 15 min
# [6] = target: Voltage-gated potassium channel subunit beta-2 (Rattus norvegicus) (UniProt P62483); experiment: inhibitors of rat Kvbeta2 reductase activity – biochemical, NADPH fluorescence, primary screen (AID 622;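 active means fluorescence slope higher than the sample average by over 3 SD, cut at about -0.22 in these data, passing the limit was not always enough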;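 further: slope of raw intensity against log time taken from 70 to 1610 s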); details: recombinant KvBeta, 4-cyanobenzaldehyde reduction, at 10 µM, stronger effect = higher value
# [7] = target: Voltage-gated potassium channel subunit beta-2 (Rattus norvegicus) (UniProt P62483); experiment: enhancers of rat Kvbeta2 NADPH turnover – biochemical, NADPH fluorescence, primary screen (AID 623;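 active means NADPH fluorescence slope more negative than the mean of all samples by about 3 SD, 99.7% confidence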;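 further: fluorescence intensity change per second fitted from 20 to 320 s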); details: Recombinant KvBeta, NADPH fluorescence decrease slope, 10 min; at 10 µM; stronger effect = lower value
# [8] = target: Alpha-2C adrenergic receptor (Homo sapiens) (UniProt P18825); experiment: compounds altering alpha2C-coupled GIRK flux – cell-based, HEK293 alpha2C/GIRK1/2, thallium flux, primary screen (AID 624;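 active means fluorescence slope after compound addition differing from the mean of all screened samples at 99.7% confidence, in either direction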;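 further: slope of fluorescence ratio to pre-addition baseline per second over 15 to 24 s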); details: thallium flux BTC fluorescence, at 10 µM, actives lie on both sides
# [9] = inhibitors of larval lipid processing in zebrafish, primary screen, whole organism, PED6 fluorescence, gall bladder and intestine (AID 686;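 active means a full or partial loss of lipid-probe fluorescence in the fish gall bladder, intestine or both, judged by eye; inactive means no fluorescence loss, or compound toxic to the fish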;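 further: larvae 5 to 7 days old with five fish per well; signal comes from phospholipase A2 cleavage of quenched PED6 carried via bile; overnight exposure to compound and PED6 before scoring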); details: Zebrafish larvae PED6 lipid processing, fluorescence scoring; screened at 20 µM (by protocol)
# [10] = loss of swimming-algae plug formation – whole organism, Chlamydomonas reinhardtii, WT vs cilia-less mutant, absorbance, 96-well, primary screen (AID 463189); details: Chlamydomonas reinhardtii gravitaxis, OD600 absorbance, 2 days; at 10 µM; stronger effect = higher value;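 further: 0% = wild type cc124 cells in DMSO and 100% = ciliumless bld1 mutant cells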
# [11] = blockers of RIG-like receptor reporter activation – cell-based, Sendai virus stimulus, luciferase, 10K MLSCN set, TLR/RLR signaling modifier project, primary screen (AID 602276;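 active means inhibition at or above 50% at 10 µM; inactive means inhibition below 50%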;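 further: firefly luciferase from ISG56 promoter only with Renilla not read in this screen; 0% = Sendai virus plus DMSO and 100% = medium plus DMSO without virus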); details: HEK293 RL24 IRF3 luciferase reporter, at 10 µM, stronger effect = higher value
# [12] = TLR3 IRF3 reporter activation blockers – cell-based, poly I:C stimulus, luciferase, 10K MLSCN set, primary screen (AID 602277;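 active means inhibition of the reporter signal at or above 50%; inactive means inhibition below 50%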); details: HEK293-TLR3 RL24 IRF3 luciferase reporter, at 10 µM, stronger effect = higher value
# [13] = measured here: cell density z-score
# [14] = measured here: nuclear c-Myc green intensity z-score
# [15] = measured here: nuclear pErk red intensity z-score, stronger effect = higher value
# Chain of Dual specificity protein phosphatase 6 (Homo sapiens) (Q16828 whole entry, looked up): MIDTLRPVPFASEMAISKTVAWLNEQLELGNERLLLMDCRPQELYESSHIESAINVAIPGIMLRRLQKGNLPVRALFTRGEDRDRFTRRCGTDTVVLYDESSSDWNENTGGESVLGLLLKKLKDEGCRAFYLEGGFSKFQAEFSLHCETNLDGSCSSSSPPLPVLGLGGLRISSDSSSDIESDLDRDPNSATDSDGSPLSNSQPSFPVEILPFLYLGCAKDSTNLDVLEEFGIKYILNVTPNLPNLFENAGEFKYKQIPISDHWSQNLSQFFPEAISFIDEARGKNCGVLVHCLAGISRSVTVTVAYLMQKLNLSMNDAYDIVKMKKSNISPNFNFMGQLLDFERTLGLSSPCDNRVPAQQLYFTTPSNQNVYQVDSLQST
# Chain of Voltage-gated potassium channel subunit beta-2 (Rattus norvegicus) (P62483 whole entry, looked up): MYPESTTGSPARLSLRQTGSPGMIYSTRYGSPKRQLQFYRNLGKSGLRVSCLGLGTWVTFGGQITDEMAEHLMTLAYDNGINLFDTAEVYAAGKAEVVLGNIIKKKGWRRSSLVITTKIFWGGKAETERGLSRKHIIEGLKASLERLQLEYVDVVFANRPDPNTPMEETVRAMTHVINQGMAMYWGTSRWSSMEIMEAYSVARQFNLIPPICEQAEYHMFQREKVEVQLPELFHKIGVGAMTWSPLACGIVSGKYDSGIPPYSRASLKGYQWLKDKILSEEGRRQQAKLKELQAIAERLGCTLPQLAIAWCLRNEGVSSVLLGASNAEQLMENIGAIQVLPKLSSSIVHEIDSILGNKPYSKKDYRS
# Chain of Alpha-2C adrenergic receptor (Homo sapiens) (P18825 whole entry, looked up): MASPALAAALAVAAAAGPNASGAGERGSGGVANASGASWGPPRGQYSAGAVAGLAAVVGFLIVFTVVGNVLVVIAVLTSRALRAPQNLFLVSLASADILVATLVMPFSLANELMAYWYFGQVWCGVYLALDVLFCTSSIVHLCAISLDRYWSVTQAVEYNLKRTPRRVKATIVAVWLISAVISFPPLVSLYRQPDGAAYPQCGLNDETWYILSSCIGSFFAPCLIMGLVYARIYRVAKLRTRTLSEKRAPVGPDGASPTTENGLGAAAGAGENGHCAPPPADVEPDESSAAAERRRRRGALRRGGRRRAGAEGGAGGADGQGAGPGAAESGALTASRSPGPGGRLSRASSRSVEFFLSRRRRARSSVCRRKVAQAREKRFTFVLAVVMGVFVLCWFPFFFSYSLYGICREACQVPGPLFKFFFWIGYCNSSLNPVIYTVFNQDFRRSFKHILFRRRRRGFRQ
Compound,cell count [1],inhibition [1],inhibition of aggregation [2],nuclei count [2] [%],inhibition [3],nuclei count [3] [%],"z-score [4, 13]","z-score [4, 14]","z-score [4, 15]",inhibition [5],fluorescence slope [6],NADPH fluorescence slope [7],slope [8],outcome [9],inhibition [10],inhibition [11],inhibition [12]
CCCCC[C@H](O)/C=C/[C@@H]1[C@@H](CCCCCCC(=O)O)[C@@H](O)C[C@H]1O,594,-7.7% (inactive),9% (inactive),106,-80.7% (inactive),114,-0.368,0.536,-0.971,7.39% (inactive),-0.458 (inactive),-4e-05 (inactive),0.00481 (inactive),inactive,-6.66% (inactive),11.4% (inactive),33.8% (inactive)
C[C@]12CCC(=O)C=C1CC[C@@H]1[C@@H]2C(=O)C[C@@]2(C)[C@H]1CC[C@]2(O)C(=O)CO,603,-6% (inactive),21.4% (inactive),102,-119% (inactive),120,-0.503,-1.16,1.19,-4.44% (inactive),-0.503 (inactive),-3.1e-05 (inactive),0.00463 (inactive),inactive,-0.81% (inactive) and 2.73% (inactive),10.2% (inactive),21.1% (inactive)
CC(C[N+](C)(C)C)OC(N)=O (stereo not given),492,17.2% (inactive),-16.6% (inactive),106,-25.7% (inactive),125,-0.295,0.566,-0.0176,5.42% (inactive),-0.491 (inactive),-6.6e-05 (inactive),0.00575 (inactive),inactive,4.16% (inactive) and 23.3% (inactive),14.7% (inactive),38.3% (inactive)
COc1cccc(Cn2c(OCC3CCCO3)nc3c2c(=O)n(C)c(=O)n3C)c1 (stereo not given),411,-13.3% (inactive),1.3% (inactive),104,-83.9% (inactive),153,-0.111,0.171,0.516,-7.28% (inactive),-0.377 (inactive),-2.5e-05 (inactive),0.00528 (inactive),inactive,0.777% (inactive),17.3% (inactive),17.8% (inactive)
Cc1csc(NC(=O)CSc2nsc(SCC(=O)Nc3nc(C)cs3)c2C#N)n1,655,-10.4% (inactive),12.2% (inactive),105,-15.8% (inactive),141,-1.33,0.375,-0.579,6.51% (inactive),-0.37 (inactive),-3.7e-05 (inactive),0.00462 (inactive),inactive,2.21% (inactive),-8.75% (inactive),-83.6% (inactive)
Cc1nc(-c2coc3cc(OCC(=O)O)ccc3c2=O)cs1,642,-9% (inactive),16.4% (inactive),100,-136% (inactive),114,-0.205,0.979,0.055,11.9% (inactive),-0.552 (inactive),-4.6e-05 (inactive),0.00509 (inactive),inactive,29.5% (inactive),20.3% (inactive),15.4% (inactive)
CCOC(=O)N1CCC(=C2c3ccc(Cl)cc3CCc3cccnc32)CC1,695,-7.4% (inactive),-15% (inactive),106,-79.3% (inactive),132,1.11,0.137,-0.637,27.1% (inactive),-0.512 (inactive),-3.2e-05 (inactive),0.00337 (inactive),inactive; toxic,-6.14% (inactive) and -3.57% (inactive),-15.2% (inactive),-34% (inactive)
COc1cc(/C=N/n2c(C)nnc2C)cc(OC)c1OC,454,-5.9% (inactive),3.2% (inactive),109,-27.1% (inactive),92.1,0.126,-0.553,-1.17,-1.75% (inactive),-0.395 (inactive),-3.1e-06 (inactive),0.00638 (inactive),inactive,23.6% (inactive),14% (inactive),13.7% (inactive)
Cc1nn(C)cc1C1C2=C(CC(C)(C)CC2=O)OC2=C1C(=O)CC(C)(C)C2,616,-2.2% (inactive),2.2% (inactive),108,-77.9% (inactive),140,0.812,0.307,-0.678,2.46% (inactive),-0.337 (inactive),-6.9e-06 (inactive),0.00477 (inactive),inactive,1.65% (inactive),10.6% (inactive),18% (inactive)
CC(C)(S)[C@@H](N)C(=O)O,657,-4.4% (inactive),-5.6% (inactive),105,-120% (inactive),138,1.21,-0.53,-0.44,3.45% (inactive),-0.482 (inactive),-4.6e-05 (inactive),0.00423 (inactive),inactive,-3.9% (inactive),22.7% (inactive),43.2% (inactive)
